# In PubChem BioAssay:
# The source made the active and inactive calls. Unless noted, how the calls were made is not given here.
# How the values were obtained:
# [1] = A549 cell viability effects, profiling panel, calcein-AM fluorescence, 48 h, basal (AID 1162); conditions: higher = more signal; further: test concentration not given here
# [2] = adipocyte viability effects, profiling panel, cell-based, 3T3-L1 adipocytes, calcein-AM fluorescence, 48 h, basal (AID 1163); conditions: 3T3-L1 adipocytes viability, higher = more signal; further: test concentration not given here
# [3] = HepG2 cell viability effects, profiling panel, calcein-AM fluorescence, 48 h, basal (AID 1164); conditions: higher = more signal; further: test concentration not given here
# [4] = MM1S cell viability effects, profiling panel, calcein-AM fluorescence, 48 h, basal (AID 1165); conditions: higher = more signal;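 further: viability of MM1S multiple myeloma cells under basal unstimulated conditions; test concentration not given here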
# [5] = basal RPMI8226 viability, no added stimulus, profiling panel, cell-based, calcein-AM fluorescence, 48 h, PK04 Diversity Set (AID 1166); conditions: RPMI8226 myeloma viability, higher = more signal;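 further: cells grown under basal conditions without added stimulus; test concentration not given here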
# [6] = basal HepG2 mitochondrial membrane potential changes, profiling panel, cell-based, JC-1 fluorescence, 24 h, 100 nL compound (AID 1167); conditions: higher = more signal; further: test concentration not given here
# [7] = basal 3T3-L1 adipocyte mitochondrial potential changes, profiling panel, cell-based, JC-1 fluorescence, 3T3-L1 adipocytes, 24 h, 100 nL compound (AID 1168); conditions: JC-1 mitochondrial fluorescence, higher = more signal, called active from +8 up or from −8 down; further: test concentration not given here
# [8] = basal RPMI8226 mitochondrial membrane potential changes, profiling panel, cell-based, JC-1 fluorescence, 24 h, 100 nL compound (AID 1169); conditions: RPMI8226 myeloma, JC-1 mitochondrial potential fluorescence, higher = more signal; further: test concentration not given here
# [9] = basal MM1S mitochondrial membrane potential changes, profiling panel, cell-based, JC-1 fluorescence, 24 h, 100 nL compound (AID 1170); conditions: higher = more signal; further: test concentration not given here
# [10] = A549 lung cancer cell viability effects, profiling panel, resazurin fluorescence, 24 h, PK04 Diversity Set (AID 1171); conditions: higher = more signal, called active from +8 up or from −8 down; further: test concentration not given here
# [11] = HepG2 liver cancer cell viability effects, profiling panel, resazurin fluorescence, 24 h, PK04 Diversity Set (AID 1172); conditions: higher = more signal; further: test concentration not given here
# [12] = basal S. cerevisiae growth modulation, no modifier, primary screen, OD600, strain BY4716, 24 h, basal condition (AID 1173); conditions: OD600, 24 h, higher = more signal, called active from +8 up or from −8 down
# [13] = MM1S myeloma cell viability, profiling panel, resazurin fluorescence, basal, 24 h, PK04 Diversity Set (AID 1174); conditions: higher = more signal, called active from +8 up or from −8 down;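 further: MM1S multiple myeloma cell line; test concentration not given here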
# [14] = target: Dihydroorotate dehydrogenase (quinone), mitochondrial (Plasmodium falciparum (isolate 3D7)) (UniProt Q08210); assay: PfDHODH enzyme inhibitors, primary screen, biochemical, C-terminal His tag, absorbance 600 nm (AID 1175); conditions: DCIP absorbance 600 nm, higher = more signal, called active from +8 up or from −8 down;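 further: recombinant parasite enzyme with a five histidine tag at its C terminus; test concentration not given here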
# Chain of Dihydroorotate dehydrogenase (quinone), mitochondrial (Plasmodium falciparum (isolate 3D7)) (Q08210 whole entry, looked up): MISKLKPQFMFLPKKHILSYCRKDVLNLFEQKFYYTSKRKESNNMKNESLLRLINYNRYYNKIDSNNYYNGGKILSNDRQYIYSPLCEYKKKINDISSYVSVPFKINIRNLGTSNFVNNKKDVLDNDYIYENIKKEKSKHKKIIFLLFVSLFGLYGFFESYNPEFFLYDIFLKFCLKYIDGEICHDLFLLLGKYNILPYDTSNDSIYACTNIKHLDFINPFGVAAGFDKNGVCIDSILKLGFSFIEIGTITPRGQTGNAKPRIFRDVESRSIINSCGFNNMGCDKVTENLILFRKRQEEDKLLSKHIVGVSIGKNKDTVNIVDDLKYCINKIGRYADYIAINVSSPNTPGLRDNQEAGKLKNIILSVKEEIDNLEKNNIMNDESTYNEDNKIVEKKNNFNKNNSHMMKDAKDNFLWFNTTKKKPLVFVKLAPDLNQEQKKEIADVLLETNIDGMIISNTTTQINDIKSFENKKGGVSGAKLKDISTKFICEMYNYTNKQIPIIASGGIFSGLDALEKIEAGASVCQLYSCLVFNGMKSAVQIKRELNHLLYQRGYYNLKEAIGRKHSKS
# [15] = P. aeruginosa biofilm formation inhibitors, primary screen, strain PAO1, LB-PBS medium, absorbance 600 nm (AID 1176); further: test concentration not given here; conditions: P. aeruginosa PAO1 growth/biofilm, A600, 12 h; higher = more signal
# [16] = S. cerevisiae RM11-1a growth modifiers, primary screen, strain RM11-1a, OD600, basal, 24 h (AID 1177); conditions: OD600, 24 h, higher = more signal, called active from +8 up or from −8 down;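 further: cultures grown under basal conditions with no added stressor; test concentration not given here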
# [17] = E. coli acrAB mutant growth effects, primary screen, E. coli filamentation inducers, strain DRC39, OD650, 24 h (AID 1178); conditions: higher = more signal, called active from +8 up or from −8 down;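 further: growth measured as culture turbidity by optical density at 650 nm; test concentration not given here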
# [18] = E. coli acrAB mutant growth effects, primary screen, E. coli filamentation inducers, strain DRC39, OD650, 48 h (AID 1179);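 further: screen aims at cell division blockers that make cells filament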; conditions: E. coli DRC39 delta-acrAB growth, higher = more signal, called active from +8 up or from −8 down
# [19] = RPMI8226 myeloma cell viability, profiling panel, resazurin fluorescence, basal, 24 h, PK04 Diversity Set (AID 1180); conditions: higher = more signal;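 further: RPMI8826 multiple myeloma cell line at 5000 cells per well; test concentration not given here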
# [20] = target: E3 ubiquitin-protein ligase XIAP (Homo sapiens) (UniProt P98170); assay: XIAP binders, primary screen, biophysical, small-molecule microarray, fluorescence 635 nm (AID 1181); conditions: small-molecule microarray binding, higher = more signal;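 further: score merges 667 nm emission and signal to noise over triplicate slides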
# Chain of E3 ubiquitin-protein ligase XIAP (Homo sapiens) (P98170 whole entry, looked up): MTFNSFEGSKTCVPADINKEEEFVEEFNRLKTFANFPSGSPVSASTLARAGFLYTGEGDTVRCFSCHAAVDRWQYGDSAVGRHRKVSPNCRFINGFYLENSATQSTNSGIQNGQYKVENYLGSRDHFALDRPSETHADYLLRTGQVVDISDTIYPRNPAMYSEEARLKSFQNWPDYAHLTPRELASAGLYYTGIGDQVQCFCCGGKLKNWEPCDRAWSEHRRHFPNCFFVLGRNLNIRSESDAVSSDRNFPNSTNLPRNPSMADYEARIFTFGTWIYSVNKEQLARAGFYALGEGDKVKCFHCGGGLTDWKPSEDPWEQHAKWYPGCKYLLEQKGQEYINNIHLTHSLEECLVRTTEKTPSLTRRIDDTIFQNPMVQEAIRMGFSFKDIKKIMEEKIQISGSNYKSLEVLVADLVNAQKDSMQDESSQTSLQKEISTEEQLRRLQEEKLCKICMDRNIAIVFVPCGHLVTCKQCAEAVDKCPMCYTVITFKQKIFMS
SMILES,z-score [1],z-score [2],z-score [3],z-score [4],z-score [5],z-score [6],z-score [7],z-score [8],z-score [9],z-score [10],z-score [11],z-score [12],z-score [13],composite z-score [14],z-score [15],z-score [16],z-score [17],z-score [18],z-score [19],composite z-score [20]
C=CCC(OC(C)=O)[C@@H]1[C@@H](N(Cc2ccc(-c3ccccc3)cc2)C(=O)Cc2ccc(F)cc2)c2cc(OCCCO)ccc2N1C(=O)Cc1ccc(OC)cc1 (stereo not given in full),0.178,0.0992,0.833,0.399,-0.279,1.69,-1.02 (inactive),-0.112,-0.362,0.084 (inactive),-0.939,0.637 (inactive),0.0774 (inactive),-0.433 (inactive),-0.431 (inactive),0.313 (inactive),-0.455 (inactive),-0.14 (inactive),-0.103,0.0757
C=CCNC(=O)[C@H]1[C@@H]2C(=O)O[C@@H](c3ccccc3)[C@@H](c3ccccc3)N2[C@@H](c2ccc(O)cc2)[C@]12C(=O)Nc1ccc(C#CC3(O)CCCCCC3)cc12,-0.0001,0.0111,-1.37,-1.65,-4.08,-2.86,-1.62 (inactive),-1.25,-0.291,0.421 (inactive),0.435,-0.989 (inactive),-0.514 (inactive),0.19 (inactive),1.45 (inactive),-0.596 (inactive),0.186 (inactive),-0.11 (inactive),-0.458,-0.0622
CCOc1cc(C(O)C2C=CC3C(=O)N(C)C(=O)C3N2Nc2ccccc2)ccc1O (stereo not given),-0.157,-0.0778,-0.243,-2.21,-0.429,-1.48,-0.725 (inactive),-0.868,-0.536,-0.0004 (inactive),-0.687,1.11 (inactive),-0.328 (inactive),0.684 (inactive),0.807 (inactive),2.32 (inactive),-0.501 (inactive),-0.861 (inactive),-0.323,0.312
O[C@@H](Cc1ccccc1)[C@@H](/C=C/C1CC1)N(CC#Cc1ccccc1)Cc1cccc(Cl)c1,0.136,-0.166,0.891,-0.217,-0.0958,-0.549,0.274 (inactive),0.256,-1.16,2.89 (inactive),2.5,0.465 (inactive),1.61 (inactive),-0.312 (inactive),-0.131 (inactive),0.438 (inactive),0.839 (inactive),1.01 (inactive),2.06,-0.0931
C=CC[C@@]1(C(=O)N2CCOCC2)N=C(c2ccc(OCCCO)cc2)O[C@@H]1c1ccccc1CN=[N+]=[N-],1.42,0.563,1.09,-0.909,-0.697,1.97,-0.212 (inactive),-0.838,-0.845,0.278 (inactive),0.0491,0.0155 (inactive),0.118 (inactive),0.159 (inactive),0.137 (inactive),-0.109 (inactive),-0.0245 (inactive),0.443 (inactive),-0.052,0.184
COC(=O)c1nc2oc1CC[C@@H](CO)NC(=O)N(C)Cc1cnnn1C[C@H](Cc1ccccc1)NC2=O,0.0656,-0.65,0.537,1.01,0.529,0.912,1.25 (inactive),-0.912,-0.511,0.634 (inactive),0.841,-1.07 (inactive),1.09 (inactive),-0.288 (inactive),0.383 (inactive),0.477 (inactive),0.218 (inactive),1.12 (inactive),1.47,-0.148
O=C1OCCC=C[C@H]2OC34C=CCN(Cn5nnc6ccccc65)C(=O)[C@H]3N(CCCCCCO)C(=O)[C@@H]4C12 (stereo not given in full),0.16,-0.808,-0.381,1.78,-0.264,0.515,0.256 (inactive),-0.137,-0.5,-0.356 (inactive),-0.677,0.506 (inactive),-2.51 (inactive),-0.272 (inactive),0.205 (inactive),0.587 (inactive),0.603 (inactive),0.703 (inactive),-0.288,-0.302
O=C1OCC=C[C@H]2OC34C=CCN(c5ccc(Cl)cc5)C(=O)[C@H]3N(CCO)C(=O)[C@@H]4[C@@H]12 (stereo not given in full),0.667,0.0916,0.781,0.0654,0.714,-0.365,-0.803 (inactive),0.0649,0.596,-0.27 (inactive),-0.222,0.52 (inactive),0.296 (inactive),0.198 (inactive),-0.401 (inactive),0.568 (inactive),0.973 (inactive),1 (inactive),0.825,-0.22
CCCCCCc1nc(-c2cc(C)c(OC)c(C)c2)c(C)c2c1[Si](C(C)C)(C(C)C)OC2,-0.499,1.66,-0.289,-2.84,-1.44,0.797,0.354 (inactive),-0.18,-1.6,0.197 (inactive),-0.52,-0.214 (inactive),0.899 (inactive),-2.86 (inactive),0.374 (inactive),-0.199 (inactive),0.326 (inactive),-0.461 (inactive),0.736,-0.0994
